Assay [1] concerns the target T1, Inhibitor of nuclear factor kappa-B kinase subunit epsilon (Homo sapiens) (UniProt Q14164).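 Note: reported values are averaged percent inhibition figures against human IKKε.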
T1 sequence (whole entry): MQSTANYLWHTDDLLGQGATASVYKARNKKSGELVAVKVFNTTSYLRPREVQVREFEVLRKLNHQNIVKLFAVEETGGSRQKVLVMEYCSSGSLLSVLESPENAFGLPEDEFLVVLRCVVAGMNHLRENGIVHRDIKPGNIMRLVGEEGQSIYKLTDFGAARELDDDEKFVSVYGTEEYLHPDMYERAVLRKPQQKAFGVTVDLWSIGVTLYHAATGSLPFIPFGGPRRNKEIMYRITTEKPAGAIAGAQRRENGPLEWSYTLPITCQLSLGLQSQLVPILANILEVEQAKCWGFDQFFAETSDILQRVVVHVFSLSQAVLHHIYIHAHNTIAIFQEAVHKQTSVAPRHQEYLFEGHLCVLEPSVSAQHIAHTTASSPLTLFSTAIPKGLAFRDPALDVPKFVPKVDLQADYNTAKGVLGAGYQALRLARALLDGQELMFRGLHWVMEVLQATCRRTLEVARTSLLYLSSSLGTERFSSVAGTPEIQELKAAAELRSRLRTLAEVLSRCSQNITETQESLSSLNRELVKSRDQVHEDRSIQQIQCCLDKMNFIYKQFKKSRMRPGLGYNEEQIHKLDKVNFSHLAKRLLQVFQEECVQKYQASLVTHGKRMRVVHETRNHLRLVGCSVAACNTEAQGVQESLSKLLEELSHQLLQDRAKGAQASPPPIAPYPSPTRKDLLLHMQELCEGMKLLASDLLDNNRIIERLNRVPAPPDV
Particulars: at 1 µM.

Assay [2] has as its target T2, Serine/threonine-protein kinase Nek1 (Homo sapiens) (UniProt Q96PY6).
T2 sequence (whole entry): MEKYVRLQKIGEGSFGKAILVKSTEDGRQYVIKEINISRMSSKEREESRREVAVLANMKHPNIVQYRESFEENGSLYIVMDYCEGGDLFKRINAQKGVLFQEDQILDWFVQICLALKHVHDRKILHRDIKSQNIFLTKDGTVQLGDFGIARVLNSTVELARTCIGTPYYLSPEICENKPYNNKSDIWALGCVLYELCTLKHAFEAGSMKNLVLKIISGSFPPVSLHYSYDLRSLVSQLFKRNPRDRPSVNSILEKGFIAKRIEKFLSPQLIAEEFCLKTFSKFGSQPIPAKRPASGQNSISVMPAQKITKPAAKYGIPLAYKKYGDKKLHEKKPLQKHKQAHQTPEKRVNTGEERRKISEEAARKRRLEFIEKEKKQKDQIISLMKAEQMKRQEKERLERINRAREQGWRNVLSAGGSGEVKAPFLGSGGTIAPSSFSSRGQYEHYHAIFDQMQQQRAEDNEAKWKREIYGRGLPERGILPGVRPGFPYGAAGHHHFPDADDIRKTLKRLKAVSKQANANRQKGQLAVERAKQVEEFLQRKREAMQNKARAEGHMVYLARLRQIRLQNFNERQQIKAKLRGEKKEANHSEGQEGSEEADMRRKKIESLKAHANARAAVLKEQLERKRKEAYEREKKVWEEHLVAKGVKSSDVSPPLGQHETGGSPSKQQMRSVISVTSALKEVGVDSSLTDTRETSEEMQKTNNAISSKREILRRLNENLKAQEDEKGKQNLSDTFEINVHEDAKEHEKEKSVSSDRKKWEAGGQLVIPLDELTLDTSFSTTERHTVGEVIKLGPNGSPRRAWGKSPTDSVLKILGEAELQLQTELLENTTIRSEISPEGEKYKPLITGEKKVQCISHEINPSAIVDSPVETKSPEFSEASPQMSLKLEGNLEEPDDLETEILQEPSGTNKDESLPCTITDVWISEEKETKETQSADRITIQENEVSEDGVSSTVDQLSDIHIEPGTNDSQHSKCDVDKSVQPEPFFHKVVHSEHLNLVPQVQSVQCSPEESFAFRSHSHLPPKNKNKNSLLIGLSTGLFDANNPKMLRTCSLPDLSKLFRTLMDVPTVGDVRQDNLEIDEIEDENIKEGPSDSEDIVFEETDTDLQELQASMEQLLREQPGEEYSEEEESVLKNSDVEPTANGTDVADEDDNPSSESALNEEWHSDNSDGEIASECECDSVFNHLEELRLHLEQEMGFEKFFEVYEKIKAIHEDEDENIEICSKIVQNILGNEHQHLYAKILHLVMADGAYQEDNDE
To be noted: at 0.1 µM.

Assay [3] deals with T2, Serine/threonine-protein kinase Nek1 (Homo sapiens). Particulars: at 1 µM.
The target of assay [4] is T3, Serine/threonine-protein kinase Nek2 (Homo sapiens) (UniProt P51955).
T3 sequence (whole entry): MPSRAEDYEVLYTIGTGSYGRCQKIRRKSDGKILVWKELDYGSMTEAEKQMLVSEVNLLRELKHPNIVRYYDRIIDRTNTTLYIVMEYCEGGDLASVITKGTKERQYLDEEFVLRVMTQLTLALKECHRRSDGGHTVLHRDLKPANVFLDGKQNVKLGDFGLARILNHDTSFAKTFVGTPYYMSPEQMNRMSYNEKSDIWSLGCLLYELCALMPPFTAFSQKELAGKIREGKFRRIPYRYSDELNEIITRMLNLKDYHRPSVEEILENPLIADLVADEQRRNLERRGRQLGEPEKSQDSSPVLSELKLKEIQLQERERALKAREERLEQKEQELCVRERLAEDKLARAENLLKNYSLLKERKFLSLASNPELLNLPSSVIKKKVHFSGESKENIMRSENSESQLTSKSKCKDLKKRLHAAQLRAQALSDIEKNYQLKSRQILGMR
Particulars: at 0.1 µM.

Assay [5] concerns the target T3, Serine/threonine-protein kinase Nek2 (Homo sapiens). Particulars: at 1 µM.
Assay [6] concerns the target Serine/threonine-protein kinase Nek6 (Homo sapiens) (UniProt Q9HC98). To be noted: at 0.1 µM.
Assay [7] has the same target. To be noted: at 1 µM.
Assay [8] deals with Serine/threonine-protein kinase Nek7 (Homo sapiens) (UniProt Q8TDX7). Particulars: at 0.1 µM.
For assay [9] the target is unchanged. Particulars: at 1 µM.
Assay [10] concerns the target T4, Serine/threonine-protein kinase Nek9 (Homo sapiens) (UniProt Q8TD19).
T4 sequence (whole entry): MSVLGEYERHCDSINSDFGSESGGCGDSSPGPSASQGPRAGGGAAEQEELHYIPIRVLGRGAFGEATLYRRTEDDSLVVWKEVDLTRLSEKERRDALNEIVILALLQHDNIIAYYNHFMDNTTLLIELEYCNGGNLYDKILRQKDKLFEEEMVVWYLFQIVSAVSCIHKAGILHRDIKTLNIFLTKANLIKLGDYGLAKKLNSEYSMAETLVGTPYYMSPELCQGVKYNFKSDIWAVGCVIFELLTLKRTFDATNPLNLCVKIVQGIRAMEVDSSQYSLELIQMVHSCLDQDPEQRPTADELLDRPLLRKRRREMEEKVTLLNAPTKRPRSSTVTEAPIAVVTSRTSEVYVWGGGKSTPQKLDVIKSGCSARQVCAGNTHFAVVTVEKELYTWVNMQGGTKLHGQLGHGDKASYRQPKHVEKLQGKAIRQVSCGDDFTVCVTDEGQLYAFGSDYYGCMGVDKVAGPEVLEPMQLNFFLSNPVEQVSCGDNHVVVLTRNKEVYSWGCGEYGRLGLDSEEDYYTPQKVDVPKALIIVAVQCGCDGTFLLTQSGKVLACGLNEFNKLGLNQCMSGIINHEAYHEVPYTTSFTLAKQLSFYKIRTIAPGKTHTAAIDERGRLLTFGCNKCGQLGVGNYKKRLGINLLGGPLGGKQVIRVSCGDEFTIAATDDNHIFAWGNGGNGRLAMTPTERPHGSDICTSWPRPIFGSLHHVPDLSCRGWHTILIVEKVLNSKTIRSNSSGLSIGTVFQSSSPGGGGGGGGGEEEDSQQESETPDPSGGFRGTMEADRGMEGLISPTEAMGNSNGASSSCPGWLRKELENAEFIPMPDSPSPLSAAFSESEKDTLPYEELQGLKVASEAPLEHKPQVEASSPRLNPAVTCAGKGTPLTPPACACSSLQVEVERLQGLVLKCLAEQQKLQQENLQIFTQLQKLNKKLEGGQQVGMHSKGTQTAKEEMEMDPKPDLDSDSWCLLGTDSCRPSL
To be noted: at 0.1 µM.

Assay [11] concerns the target T4, Serine/threonine-protein kinase Nek9 (Homo sapiens). To be noted: at 1 µM.
In assay [12] the target is Serine/threonine-protein kinase PLK1 (Homo sapiens) (UniProt P53350). Particulars: at 0.1 µM.
The target is the same in assay [13]. To be noted: at 1 µM.
The target in assay [14] is T5, Dual specificity protein kinase TTK (Homo sapiens) (UniProt P33981).
T5 sequence (whole entry): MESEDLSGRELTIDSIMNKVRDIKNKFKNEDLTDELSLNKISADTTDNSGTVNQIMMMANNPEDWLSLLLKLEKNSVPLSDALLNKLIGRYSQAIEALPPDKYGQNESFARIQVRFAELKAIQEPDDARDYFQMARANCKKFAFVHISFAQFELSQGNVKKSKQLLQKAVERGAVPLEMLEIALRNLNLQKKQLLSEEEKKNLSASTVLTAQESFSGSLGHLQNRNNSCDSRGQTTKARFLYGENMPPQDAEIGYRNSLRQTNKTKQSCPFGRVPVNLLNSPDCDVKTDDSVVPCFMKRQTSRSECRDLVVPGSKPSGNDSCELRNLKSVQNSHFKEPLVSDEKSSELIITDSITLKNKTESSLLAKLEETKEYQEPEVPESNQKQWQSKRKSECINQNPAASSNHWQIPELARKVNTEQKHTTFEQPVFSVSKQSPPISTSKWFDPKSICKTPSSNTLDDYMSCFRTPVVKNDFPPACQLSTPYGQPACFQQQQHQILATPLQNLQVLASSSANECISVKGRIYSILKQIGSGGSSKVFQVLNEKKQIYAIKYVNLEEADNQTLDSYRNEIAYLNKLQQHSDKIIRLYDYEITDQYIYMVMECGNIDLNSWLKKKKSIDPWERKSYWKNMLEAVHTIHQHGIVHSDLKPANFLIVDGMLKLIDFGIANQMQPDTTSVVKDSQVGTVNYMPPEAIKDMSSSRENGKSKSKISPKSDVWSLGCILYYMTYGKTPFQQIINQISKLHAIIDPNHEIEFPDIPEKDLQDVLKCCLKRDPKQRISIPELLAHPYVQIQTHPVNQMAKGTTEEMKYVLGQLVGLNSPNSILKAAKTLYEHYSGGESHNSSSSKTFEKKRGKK
Particulars: at 0.1 µM.

The subject of assay [15] is T6, Receptor-type tyrosine-protein kinase FLT3 (Homo sapiens), P36888 [D835Y].
T6 sequence (whole entry): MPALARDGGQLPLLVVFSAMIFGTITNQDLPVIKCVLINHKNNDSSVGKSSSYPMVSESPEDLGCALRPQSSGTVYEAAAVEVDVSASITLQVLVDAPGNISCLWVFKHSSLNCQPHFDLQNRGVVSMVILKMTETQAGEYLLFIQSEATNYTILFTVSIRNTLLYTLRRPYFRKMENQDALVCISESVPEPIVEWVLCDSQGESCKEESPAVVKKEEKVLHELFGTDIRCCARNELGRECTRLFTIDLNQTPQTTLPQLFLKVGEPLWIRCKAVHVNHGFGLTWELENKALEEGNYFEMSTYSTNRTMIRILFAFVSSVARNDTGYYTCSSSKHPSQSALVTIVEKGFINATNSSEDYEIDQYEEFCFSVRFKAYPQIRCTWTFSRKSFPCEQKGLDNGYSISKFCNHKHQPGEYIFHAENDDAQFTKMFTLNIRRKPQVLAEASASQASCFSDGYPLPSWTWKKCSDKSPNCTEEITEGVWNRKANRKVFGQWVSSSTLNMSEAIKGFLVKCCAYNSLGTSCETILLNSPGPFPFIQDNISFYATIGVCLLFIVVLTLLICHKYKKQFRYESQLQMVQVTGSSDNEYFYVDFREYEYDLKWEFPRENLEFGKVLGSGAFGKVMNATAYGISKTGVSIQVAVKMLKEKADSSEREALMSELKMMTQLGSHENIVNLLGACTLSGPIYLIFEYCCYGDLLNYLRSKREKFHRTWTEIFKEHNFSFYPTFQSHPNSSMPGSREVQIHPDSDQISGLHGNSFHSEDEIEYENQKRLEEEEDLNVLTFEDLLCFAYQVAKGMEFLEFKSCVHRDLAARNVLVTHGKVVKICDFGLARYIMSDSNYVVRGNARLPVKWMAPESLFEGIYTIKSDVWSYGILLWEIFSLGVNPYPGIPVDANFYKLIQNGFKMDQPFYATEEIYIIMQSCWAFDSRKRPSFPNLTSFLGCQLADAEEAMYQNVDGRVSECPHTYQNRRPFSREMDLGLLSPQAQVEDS
To be noted: at 1 µM.

Assay [16] deals with Vascular endothelial growth factor receptor 3 (Homo sapiens) (UniProt P35916). Particulars: at 0.1 µM.
For assay [17] the target is unchanged. Particulars: at 1 µM.
The target in assay [18] is Macrophage colony-stimulating factor 1 receptor (Homo sapiens) (UniProt P07333). To be noted: at 0.1 µM.
For assay [19] the target is unchanged. To be noted: at 1 µM.
In assay [20] the target is Tyrosine-protein kinase Fyn (Homo sapiens) (UniProt P06241). Particulars: at 0.1 µM.
Chain of Tyrosine-protein kinase Fyn (Homo sapiens) (P06241 2-537 limits assumed): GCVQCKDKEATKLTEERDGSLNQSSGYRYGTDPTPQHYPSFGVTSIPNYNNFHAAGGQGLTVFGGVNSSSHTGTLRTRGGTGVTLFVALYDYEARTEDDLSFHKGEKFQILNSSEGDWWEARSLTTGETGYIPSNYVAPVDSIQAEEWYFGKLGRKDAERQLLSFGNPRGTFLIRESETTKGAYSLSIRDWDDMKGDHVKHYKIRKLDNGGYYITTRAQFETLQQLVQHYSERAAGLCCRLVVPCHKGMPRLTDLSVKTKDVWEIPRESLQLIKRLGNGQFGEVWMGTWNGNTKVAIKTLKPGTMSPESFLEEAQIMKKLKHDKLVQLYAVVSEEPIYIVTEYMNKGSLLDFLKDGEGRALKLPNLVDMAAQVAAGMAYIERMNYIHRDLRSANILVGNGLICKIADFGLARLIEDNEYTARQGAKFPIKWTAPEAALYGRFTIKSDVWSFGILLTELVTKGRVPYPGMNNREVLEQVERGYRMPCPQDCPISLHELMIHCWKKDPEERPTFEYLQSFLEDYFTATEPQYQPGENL

Chain of Serine/threonine-protein kinase PLK1 (Homo sapiens) (P53350 whole entry): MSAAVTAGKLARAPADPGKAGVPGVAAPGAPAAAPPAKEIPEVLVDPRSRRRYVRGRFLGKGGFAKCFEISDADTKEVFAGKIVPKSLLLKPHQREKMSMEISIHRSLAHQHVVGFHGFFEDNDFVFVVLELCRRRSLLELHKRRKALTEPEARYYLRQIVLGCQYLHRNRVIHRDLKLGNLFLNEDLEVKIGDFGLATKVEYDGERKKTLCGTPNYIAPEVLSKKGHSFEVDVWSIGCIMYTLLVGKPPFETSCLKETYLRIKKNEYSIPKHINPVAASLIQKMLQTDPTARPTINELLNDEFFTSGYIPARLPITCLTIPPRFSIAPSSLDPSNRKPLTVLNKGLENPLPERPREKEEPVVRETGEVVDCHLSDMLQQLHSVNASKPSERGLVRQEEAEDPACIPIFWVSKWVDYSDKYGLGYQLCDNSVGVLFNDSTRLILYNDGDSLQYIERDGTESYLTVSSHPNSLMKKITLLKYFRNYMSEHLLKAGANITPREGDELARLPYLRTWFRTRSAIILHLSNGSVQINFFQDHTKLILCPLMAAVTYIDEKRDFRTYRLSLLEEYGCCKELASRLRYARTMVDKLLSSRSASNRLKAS
Chain of Serine/threonine-protein kinase Nek6 (Homo sapiens) (Q9HC98 whole entry): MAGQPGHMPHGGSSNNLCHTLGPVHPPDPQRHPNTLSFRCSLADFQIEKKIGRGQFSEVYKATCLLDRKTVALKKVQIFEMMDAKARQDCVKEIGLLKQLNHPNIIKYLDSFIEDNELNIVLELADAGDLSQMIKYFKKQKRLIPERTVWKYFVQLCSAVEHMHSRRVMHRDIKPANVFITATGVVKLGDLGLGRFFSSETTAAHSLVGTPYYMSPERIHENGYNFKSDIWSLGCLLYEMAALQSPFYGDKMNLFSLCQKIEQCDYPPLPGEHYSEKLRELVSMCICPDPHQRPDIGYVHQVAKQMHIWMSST
Chain of Vascular endothelial growth factor receptor 3 (Homo sapiens) (P35916 whole entry): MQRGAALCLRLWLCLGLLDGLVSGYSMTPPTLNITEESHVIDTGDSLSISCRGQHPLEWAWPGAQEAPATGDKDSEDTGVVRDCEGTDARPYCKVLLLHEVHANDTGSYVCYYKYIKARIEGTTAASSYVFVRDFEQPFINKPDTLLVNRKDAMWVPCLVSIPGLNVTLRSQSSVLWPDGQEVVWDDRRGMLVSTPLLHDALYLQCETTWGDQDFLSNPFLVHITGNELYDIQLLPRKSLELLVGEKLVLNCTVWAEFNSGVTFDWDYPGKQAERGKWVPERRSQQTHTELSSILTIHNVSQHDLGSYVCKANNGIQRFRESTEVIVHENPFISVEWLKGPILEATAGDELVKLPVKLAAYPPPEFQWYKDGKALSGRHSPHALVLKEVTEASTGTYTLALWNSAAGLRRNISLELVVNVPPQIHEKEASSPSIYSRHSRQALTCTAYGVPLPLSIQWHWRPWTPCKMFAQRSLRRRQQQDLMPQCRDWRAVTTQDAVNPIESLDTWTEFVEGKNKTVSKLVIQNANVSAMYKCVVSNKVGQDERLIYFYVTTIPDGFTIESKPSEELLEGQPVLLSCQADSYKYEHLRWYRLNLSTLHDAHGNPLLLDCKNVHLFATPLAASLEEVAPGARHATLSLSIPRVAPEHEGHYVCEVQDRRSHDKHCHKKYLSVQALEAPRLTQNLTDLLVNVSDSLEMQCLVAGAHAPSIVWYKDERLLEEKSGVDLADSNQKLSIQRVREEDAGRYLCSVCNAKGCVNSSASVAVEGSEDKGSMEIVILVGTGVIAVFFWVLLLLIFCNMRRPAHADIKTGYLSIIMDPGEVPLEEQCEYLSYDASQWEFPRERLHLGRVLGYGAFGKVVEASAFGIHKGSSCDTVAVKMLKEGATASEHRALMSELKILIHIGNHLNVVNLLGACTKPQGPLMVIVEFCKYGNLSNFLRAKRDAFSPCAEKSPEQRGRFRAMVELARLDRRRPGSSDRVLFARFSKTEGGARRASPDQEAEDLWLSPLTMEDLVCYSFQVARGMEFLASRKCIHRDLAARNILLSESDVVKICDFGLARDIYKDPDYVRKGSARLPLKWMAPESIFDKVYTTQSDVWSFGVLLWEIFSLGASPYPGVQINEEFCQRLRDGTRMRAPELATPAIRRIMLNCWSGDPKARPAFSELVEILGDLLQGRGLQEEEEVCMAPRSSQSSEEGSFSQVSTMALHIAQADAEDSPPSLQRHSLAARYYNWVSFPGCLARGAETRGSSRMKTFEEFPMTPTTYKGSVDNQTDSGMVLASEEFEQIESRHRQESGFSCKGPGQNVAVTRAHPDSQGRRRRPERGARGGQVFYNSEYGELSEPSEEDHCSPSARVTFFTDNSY
Chain of Macrophage colony-stimulating factor 1 receptor (Homo sapiens) (P07333 whole entry): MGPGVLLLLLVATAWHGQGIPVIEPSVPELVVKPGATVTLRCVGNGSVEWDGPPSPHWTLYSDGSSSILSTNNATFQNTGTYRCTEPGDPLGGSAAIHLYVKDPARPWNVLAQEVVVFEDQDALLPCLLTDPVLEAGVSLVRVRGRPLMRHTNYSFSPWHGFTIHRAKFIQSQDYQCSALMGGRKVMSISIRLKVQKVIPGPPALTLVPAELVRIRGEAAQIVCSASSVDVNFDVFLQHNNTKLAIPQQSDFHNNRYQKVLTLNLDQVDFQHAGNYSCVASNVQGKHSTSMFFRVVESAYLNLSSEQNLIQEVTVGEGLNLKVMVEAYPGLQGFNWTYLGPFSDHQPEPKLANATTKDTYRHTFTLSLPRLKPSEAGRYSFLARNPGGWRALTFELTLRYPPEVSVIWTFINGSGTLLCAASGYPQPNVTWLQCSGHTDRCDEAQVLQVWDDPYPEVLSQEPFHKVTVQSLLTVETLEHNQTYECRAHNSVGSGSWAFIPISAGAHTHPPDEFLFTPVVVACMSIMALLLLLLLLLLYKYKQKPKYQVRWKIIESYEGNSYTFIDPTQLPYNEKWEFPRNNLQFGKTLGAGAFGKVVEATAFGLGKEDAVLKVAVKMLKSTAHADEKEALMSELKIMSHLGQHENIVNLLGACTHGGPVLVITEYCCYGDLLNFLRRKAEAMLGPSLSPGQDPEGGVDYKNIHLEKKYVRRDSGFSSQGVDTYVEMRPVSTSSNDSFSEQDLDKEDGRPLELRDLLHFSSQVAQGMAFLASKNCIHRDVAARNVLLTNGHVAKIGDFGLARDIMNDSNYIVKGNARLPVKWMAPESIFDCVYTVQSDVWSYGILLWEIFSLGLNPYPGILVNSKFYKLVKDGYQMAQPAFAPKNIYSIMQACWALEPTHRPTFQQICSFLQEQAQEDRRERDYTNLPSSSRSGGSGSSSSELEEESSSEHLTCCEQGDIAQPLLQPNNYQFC
Chain of Serine/threonine-protein kinase Nek7 (Homo sapiens) (Q8TDX7 whole entry, looked up): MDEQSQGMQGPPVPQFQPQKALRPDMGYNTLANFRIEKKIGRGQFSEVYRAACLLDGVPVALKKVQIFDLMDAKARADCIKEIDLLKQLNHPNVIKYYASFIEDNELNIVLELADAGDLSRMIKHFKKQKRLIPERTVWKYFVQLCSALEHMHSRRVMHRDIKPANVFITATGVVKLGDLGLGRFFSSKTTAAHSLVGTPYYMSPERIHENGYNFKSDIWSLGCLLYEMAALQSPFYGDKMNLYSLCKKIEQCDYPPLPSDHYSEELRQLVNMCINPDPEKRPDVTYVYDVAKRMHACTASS

For the compound `NC(=O)c1ccc(Oc2nccc(-c3c(-c4ccc(F)cc4)ncn3C3CCNCC3)n2)cc1`, the inhibition in assay [1] worked out at 7.38%; in assay [2] it was 4.02%; in assay [3], 5.01%; in assay [4], 6.78%; in assay [5] it was 5.63%; in [6] it was 1.6%. Further, the inhibition in assay [7] is 1.67%; in assay [8], 3.46%; in assay [9], 9.69%; in assay [10] it was 6.05%; in [11], 4.67%; in assay [12], 5.93%. Moreover, the inhibition in assay [13] was found to be 9.34%; in assay [14], 8.68%; in [15] it was 1.08%; in assay [16], 7.32%; in [17], 4.57%; in [18], 5.61%. Moreover, the figures for the inhibition in assay [19] and in assay [20] were 6.15% and 2.66%, respectively.

The record behind these values is ChEMBL document CHEMBL1961873, “Compounds: GSK PKIS; Assays: Nanosyn kinase panel” (2012).
